SW480 rerep: induces DNA re-replication in SW480 colon adenocarcinoma cells; 340,000 tested, 1.8% active; SW480 DNA re-replication, Hoechst DNA content imaging, 48 h; Potency, µM (highest dose often 46.1 µM), most hits filed as activators; further: nearly all actives have a fitted effect of over 55% in size
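Image-based read-out: total Hoechst fluorescence of nuclei (405 nm excitation, 500-530 nm emission), with hits raising the fraction of high-intensity nuclei. SW480 colon cells incubated 48 hr with compounds at 37 C.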
MCF10A rereplic: induces DNA re-replication in MCF 10a normal breast cells | 350,000 tested, 2.9% active | AID 624296 | Potency, µM (doses to about 46.1 µM), usual class: activators | MCF 10A DNA re-replication, Hoechst nuclear intensity, 48 h; further: nearly all actives have a fitted effect of over 50% in size
VP16 counter: counter-screen for ROR gamma inhibitors: Gal4-VP16 reporter; Drosophila S2 Gal4-VP16 UAS-luciferase, luminescence, 20 h; Potency, µM (doses to about 53.6 µM), most hits filed as inhibitors; 310,000 tested, 3.5% active; AID 2546;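 further: Gal4-VP16 expression switched on by copper sulfate through the metallothionein promoter; nearly all actives have a fitted effect of over 50% in size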
KB-3-1 cytotox: KB-3-1 parental cell cytotoxicity; Potency, µM (doses to about 46.1 µM), hits mostly cytotoxic; 400,000 tested, 1.4% active; KB-3-1 viability, CellTiter-Glo ATP luminescence, 72 h; further: nearly all actives have a fitted effect of over 60% in size
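Screening of KB-3-1 cells (DMEM, 10% FBS, phenol-red free) ran from lowest to highest compound concentration; after 72 h at 37 °C viability was read luminescently and curves fitted.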
RORgamma inh: blocks mouse ROR gamma transcriptional activity; Drosophila S2 Gal4-RORgamma UAS-luciferase reporter, 20 h; 310,000 tested, 5.4% active; P51450; Potency, µM (doses to about 53.6 µM), most hits filed as inhibitors; further: nearly all actives have a fitted effect of over 60% in size
Target sequence (P51450 whole entry, looked up, the tested form may be a part): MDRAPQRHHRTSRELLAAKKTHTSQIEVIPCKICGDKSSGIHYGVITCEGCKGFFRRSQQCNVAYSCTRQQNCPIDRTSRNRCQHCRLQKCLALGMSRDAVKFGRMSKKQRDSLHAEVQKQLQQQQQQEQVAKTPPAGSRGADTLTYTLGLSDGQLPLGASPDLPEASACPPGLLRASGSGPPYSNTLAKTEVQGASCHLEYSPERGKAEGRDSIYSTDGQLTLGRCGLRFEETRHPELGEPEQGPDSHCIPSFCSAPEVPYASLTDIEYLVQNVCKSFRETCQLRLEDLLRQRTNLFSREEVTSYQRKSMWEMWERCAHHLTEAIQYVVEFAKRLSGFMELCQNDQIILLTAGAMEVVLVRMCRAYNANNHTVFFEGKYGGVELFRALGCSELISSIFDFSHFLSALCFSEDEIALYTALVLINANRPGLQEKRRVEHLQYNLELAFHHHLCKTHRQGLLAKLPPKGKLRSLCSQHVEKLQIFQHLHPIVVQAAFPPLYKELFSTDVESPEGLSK
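Compounds are pin-transferred onto Drosophila Schneider cells expressing a copper-inducible Gal4–ROR gamma transactivation domain fusion. After 1 hr, copper sulfate is added to 700 uM final; luciferase is read 20 hr later.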
KB-V1 cytotox: kills drug-selected multidrug resistant KB-V1 cells; AID 1347076; 400,000 tested, 3.4% active; Potency, µM (doses to about 46.1 µM), most hits filed as cytotoxic; KB-V1 MDR cells viability, CellTiter-Glo, 72 h; further: nearly all actives have a fitted effect of over 60% in size
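Following 72 h at 37 degrees C with compound, KB-V1 cell viability was read by CellTiter-Glo luminescence, medium being phenol-red-free DMEM plus 10% FBS; concentration-response parameters came from normalized, curve-fitted qHTS data.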
Each line names hits and unclear results; the compound was inactive in the other large screens. Sampled rows, rich in hits. Any-hit rate of the full collection: about 10%. The call rests on the fitted dose curve; in most records, active means well fitted curve in the direction sought with a large enough effect; inconclusive means small, poorly fitted or top-dose-only effect, or another doubt; inactive means no such curve, though single readings can be large; an effect the other way counts as inactive or inconclusive.

COC(=O)c1c(NC(=O)COC(=O)c2ccc(O)cc2)sc2c1CCCCC2	SW480 rerep inconclusive, MCF10A rereplic 13µM, VP16 counter 18µM, RORgamma inh inconclusive
CN1C(=O)C(O)(CC(=O)c2ccc(F)cc2)c2cc(Br)ccc21 (stereo not drawn)	SW480 rerep inconclusive, MCF10A rereplic inconclusive, KB-3-1 cytotox 26µM
Cc1cc2[nH]c3c4ccccc4nc(C)c3c2cc1C	KB-3-1 cytotox 10µM, KB-V1 cytotox inconclusive (no result: VP16 counter, RORgamma inh)
CC(=O)c1c(C)[nH]c(C(=O)Nc2nc(C)cs2)c1C	VP16 counter 10µM, KB-3-1 cytotox inconclusive, RORgamma inh 4.5µM
COc1cc(/C=N/N=C2/NC(=O)C(CC(=O)O)S2)ccc1OCc1cccc(Cl)c1 (stereo not drawn)	none
COc1ccc2c3c(c(=O)oc2c1)C1O[C@](c2ccsc2)(Cc2cc(C#N)ccc21)O3	none (no result: SW480 rerep, MCF10A rereplic, KB-3-1 cytotox, KB-V1 cytotox)
Cc1cc(OC2CCCCC2)nc(NCc2ccccc2)n1	none
COC(=O)[C@H](COC(C)(C)C)NC(=O)O[C@@H]1C(=O)c2cc(Br)ccc2O[C@H]1c1ccc2c(c1)OCO2	none (no result: SW480 rerep, MCF10A rereplic, KB-3-1 cytotox, KB-V1 cytotox)
Cc1cc(SCC(=O)Nc2ncc(Cl)cc2Cl)nc2ccccc12	SW480 rerep inconclusive, KB-V1 cytotox 6.5µM
CCC1CSC(Nc2ccc(C(=O)/C=C/c3ccc(Oc4ccccc4)cc3)cc2)=N1 (stereo not drawn)	SW480 rerep inconclusive, MCF10A rereplic inconclusive, VP16 counter inconclusive, KB-3-1 cytotox inconclusive, RORgamma inh 16µM, KB-V1 cytotox 18µM
CC1=CC2(O)OCCN(CCO)C2=CC1=O (stereo not drawn)	VP16 counter 16µM, RORgamma inh 16µM
Cc1ccc(NC(=O)COC(=O)c2cccc3c2C(=O)c2ccccc2C3=O)c(C)c1	SW480 rerep inconclusive, MCF10A rereplic inconclusive, KB-V1 cytotox inconclusive
CCN1CCc2c(sc(NC(=S)NC(=O)c3cccc(F)c3)c2C(N)=O)C1	none (no result: SW480 rerep, MCF10A rereplic, VP16 counter, RORgamma inh)
CCOc1ccccc1NC(=O)C1CCCN(c2ncnc3onc(-c4ccc(F)cc4)c23)C1 (stereo not drawn)	none (no result: SW480 rerep, MCF10A rereplic, VP16 counter, RORgamma inh)
O=C(O)c1ccc(-c2nc(-c3ccccc3)c(-c3ccccc3)[nH]2)cc1	MCF10A rereplic 16µM, KB-V1 cytotox inconclusive
CC(CNc1nc2ccccc2c2nc(-c3ccccc3)nn12)c1ccccc1 (stereo not drawn)	none (no result: SW480 rerep, MCF10A rereplic, VP16 counter, RORgamma inh)
COc1cc(C(=O)OCC(=O)N2CCN(S(=O)(=O)c3ccc(C)cc3C)CC2)c([N+](=O)[O-])cc1OC	KB-V1 cytotox 9.2µM (no result: VP16 counter, RORgamma inh)
CCc1cccc(C)c1NC(=O)c1cnn(-c2ccc(OC)cc2)c1C1CCN(C(=O)OC(C)(C)C)CC1	KB-3-1 cytotox inconclusive (no result: SW480 rerep, MCF10A rereplic, VP16 counter, RORgamma inh)
Cc1ccccc1OC1C=CC(c2ccccc2)OC1CO (stereo not drawn)	none (no result: SW480 rerep, MCF10A rereplic, KB-3-1 cytotox, KB-V1 cytotox)
COc1ccc(CCNC(=O)c2cccnc2)cc1	SW480 rerep inconclusive, MCF10A rereplic 16µM
CC(OC(=O)Cc1c[nH]c2ccccc12)C(=O)Nc1ccc(S(N)(=O)=O)cc1 (stereo not drawn)	none (no result: VP16 counter, RORgamma inh)
Cc1ccc(Nc2nc(N)nc(CN3CCN(c4ccccc4)CC3)n2)cc1Cl	MCF10A rereplic 18µM, RORgamma inh inconclusive, KB-V1 cytotox 16µM
C=C[C@@]1(C)C[C@H](OC(=O)CSC(C)(C)CNC(=O)[C@@H](N)C(C)C)[C@@]2(C)C(C)CC[C@@]3(CCC(=O)[C@@H]32)[C@H](C)[C@H]1O (stereo partly drawn)	KB-V1 cytotox inconclusive
CCn1c(SCC(=O)c2c[nH]c3ccccc23)nnc1-c1cccs1	SW480 rerep 15µM, MCF10A rereplic inconclusive, KB-3-1 cytotox 16µM, KB-V1 cytotox inconclusive
Cc1cc(C(=O)N/N=C/c2cc(Br)cc([N+](=O)[O-])c2O)c2ccccc2n1	VP16 counter 3.2µM, RORgamma inh 2µM, KB-V1 cytotox inconclusive (no result: SW480 rerep)
COC(=O)CC1C(C)(C)C(=O)C2CC3C4=CC(=O)OC(c5ccoc5)[C@]4(C)CCC3[C@@]1(C)C2=O (stereo partly drawn)	none (no result: SW480 rerep, MCF10A rereplic, KB-3-1 cytotox, KB-V1 cytotox)
CCOC(=O)C1CCN(S(=O)(=O)c2ccc(Cl)cc2)CC1	none
CCOc1ccccc1N(CC(=O)NC(C)(C)C)C(=O)Cn1nnc(-c2ccc(C)o2)n1	KB-V1 cytotox 2.9µM
COc1cccc(-c2cc(C(=O)N3CC4(C)CC3CC(C)(C)C4)no2)c1 (stereo not drawn)	MCF10A rereplic inconclusive, KB-V1 cytotox 15µM
CCOc1ccc(NC(=O)NCCn2nnc3cc(S(=O)(=O)N(C)C)ccc32)cc1	none (no result: SW480 rerep, MCF10A rereplic, VP16 counter, RORgamma inh)
S=C(NCc1ccco1)N/N=C/c1ccc(Cl)cc1	SW480 rerep inconclusive, VP16 counter 5.6µM, RORgamma inh 2.5µM, KB-V1 cytotox inconclusive
S=C1SCN(Cc2cccnc2)CN1Cc1cccnc1	SW480 rerep inconclusive, MCF10A rereplic 13µM, VP16 counter 5.6µM, KB-3-1 cytotox inconclusive, RORgamma inh 0.63µM, KB-V1 cytotox inconclusive
N#Cc1c(F)cccc1NCc1cccnc1	none
COc1ccc(OC)c(NC(=O)Cc2coc3cc(C)cc(C)c23)c1	KB-V1 cytotox 16.4µM
CCN(C(=O)C(C)Sc1nnc(-c2ccncc2)n1C)C1CCCCC1 (stereo not drawn)	KB-V1 cytotox 16µM (no result: VP16 counter, RORgamma inh)
Cc1ccc(-c2c3c(nc4sc(C(N)=O)c(N)c24)CCC3)cc1	MCF10A rereplic 12µM, VP16 counter inconclusive, RORgamma inh inconclusive, KB-V1 cytotox inconclusive
Cc1cc(C(=O)N/N=C/c2ccc(N(C)C)o2)cs1	SW480 rerep inconclusive, VP16 counter 6.3µM, RORgamma inh 13µM
O/N=C(/C[n+]1ccsc1)c1ccc(I)cc1	none (no result: SW480 rerep, MCF10A rereplic, VP16 counter, RORgamma inh)
O=C(NC(=S)NCCc1ccccc1)c1cccc(Cl)c1	MCF10A rereplic inconclusive, VP16 counter 18µM, RORgamma inh 13µM, KB-V1 cytotox inconclusive
COc1ccccc1OCc1nc2ccccc2n1C	VP16 counter inconclusive
CC#CC(=O)Nc1cc2c(Nc3ccc(F)c(Cl)c3)ncnc2cn1	none (no result: SW480 rerep, MCF10A rereplic, KB-3-1 cytotox, KB-V1 cytotox)
COc1ccc(/C=N\NC(=O)c2ccc([N+](=O)[O-])cc2)cc1COc1c(F)c(F)cc(F)c1F	VP16 counter 4.47µM, RORgamma inh 3.55µM
COc1ccc(-c2csc(NC(=S)NC(=O)c3ccco3)n2)cc1Br	MCF10A rereplic inconclusive, VP16 counter inconclusive, KB-3-1 cytotox inconclusive, RORgamma inh 7.9µM, KB-V1 cytotox inconclusive
COc1ccccc1C(=O)NCc1ccccn1	RORgamma inh 8.9µM
Cc1sc(NC(=O)C2CCCO2)c(C#N)c1C (stereo not drawn)	none

Screens from PubChem.
